Measurements from the supplement of paper PMC10681739.

Legend:
ETS1 [1] = biological target: T1, ETS1 (UniProt P14921); experiment: ETS1 binding intensity (PBM fluorescence), ETS1 alone (arbitrary fluorescence units); higher = stronger binding; settings: ETS1 concentration 1 nM; RUNX1 concentration 0 nM
T1 sequence: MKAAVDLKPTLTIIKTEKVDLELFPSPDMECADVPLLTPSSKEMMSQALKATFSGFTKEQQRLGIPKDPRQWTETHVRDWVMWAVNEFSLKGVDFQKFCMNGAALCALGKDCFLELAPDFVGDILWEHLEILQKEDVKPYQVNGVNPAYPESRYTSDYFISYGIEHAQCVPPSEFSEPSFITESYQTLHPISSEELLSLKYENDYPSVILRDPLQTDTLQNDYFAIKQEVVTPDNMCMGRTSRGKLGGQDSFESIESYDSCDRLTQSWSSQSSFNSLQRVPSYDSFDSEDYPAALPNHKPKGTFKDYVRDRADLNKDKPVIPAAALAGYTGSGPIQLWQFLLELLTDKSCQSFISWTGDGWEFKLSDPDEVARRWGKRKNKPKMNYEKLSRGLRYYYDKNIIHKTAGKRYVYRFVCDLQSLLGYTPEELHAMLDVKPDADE

RUNX1 = RUNX1 (UniProt Q01196); experiment: RUNX1 binding intensity (PBM fluorescence), RUNX1 alone (arbitrary fluorescence units); higher = stronger binding; settings: RUNX1 concentration 2 nM; ETS1 concentration 0 nM
Sequence of RUNX1 (Q01196 whole entry): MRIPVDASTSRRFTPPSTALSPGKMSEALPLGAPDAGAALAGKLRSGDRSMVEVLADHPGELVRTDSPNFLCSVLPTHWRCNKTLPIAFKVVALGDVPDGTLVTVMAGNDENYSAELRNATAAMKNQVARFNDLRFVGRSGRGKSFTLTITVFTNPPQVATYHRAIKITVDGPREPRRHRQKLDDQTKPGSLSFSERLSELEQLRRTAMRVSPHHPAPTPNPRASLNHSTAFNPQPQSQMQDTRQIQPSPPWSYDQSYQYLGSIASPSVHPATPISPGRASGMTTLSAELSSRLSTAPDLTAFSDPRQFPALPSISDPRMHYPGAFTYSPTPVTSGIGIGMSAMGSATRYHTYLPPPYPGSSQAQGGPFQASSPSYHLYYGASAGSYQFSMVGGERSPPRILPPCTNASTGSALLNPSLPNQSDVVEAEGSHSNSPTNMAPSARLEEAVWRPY
Protocol: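 Cooperative gcPBM on 36-bp genomic probes with neighbouring ETS1 and RUNX1 sites. Recombinant human RUNX1 (2 nM) was incubated alone or with ETS1 (25 nM) and detected with anti-RUNX1 antibody plus Alexa488 secondary. Values are medians over 4 replicate spots; the RUNX1+ETS1 data were normalised to the RUNX1-only data. The probes sit in constant array flanks that are not printed.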

ETS1 [2] = biological target: T1, ETS1; experiment: ETS1 binding intensity (PBM fluorescence) in presence of RUNX1, normalised to ETS1-only experiment (arbitrary fluorescence units); higher = stronger binding; settings: ETS1 concentration 1 nM; RUNX1 concentration 25 nM
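Throughout, for RUNX1 binding intensity (PBM fluorescence), RUNX1 alone: Full-length recombinant human RUNX1 bound to double-stranded 36-bp genomic probes on a high-density microarray, scored as Alexa488 fluorescence per spot via anti-RUNX1 antibody, median of four replicate spots.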

| Sequence | ETS1 binding intensity (ETS1 [1]) | RUNX1 binding intensity (RUNX1) | ETS1 binding intensity (ETS1 [2]) |
| --- | --- | --- | --- |
| GAGTACAGGAAATGCAAAGTAAAACCACAGTGAGAT | 1460 | 904 | 4550 |
| TGAGCCCTACTTCCGGTGGTGCTGTGGTCTGCCCCT | 10700 | 786 | 13200 |
| GAAAACACAGGAAGCCGTCCGCGCAACCGCGTTGCA | 1520 | 840 | 2160 |
| GGGTGCTTCCTATAAACAATGACTCATTACCGCACT | 425 | 920 | 474 |
| ATTTCCATTTCCGGACTCTTCTCCTGCCCGCAGGGC | 2270 | 1220 | 3560 |
| GAGAAACAAACAGGATGTGGTCTCTGCCCTGGAGGA | 7010 | 737 | 12000 |
| AGCGCGCCGCCGACCGGATGCGGGAACTGGGCTCGG | 11800 | 715 | 19400 |
| CCAACAGTACCCTTCCTCCCTTAACCACAAGACTGA | 445 | 5500 | 2090 |
| CCCAGCCGAGGGAGGAAGCCTGCGGTCACTGCCATC | 402 | 1640 | 2740 |
| ACTCCTCCCGCTTCCGCTGCCGCAGCCGGTCGTAAC | 1280 | 1310 | 1680 |
| TGCCGCGGATACCCAGCCAGCGGCAGTGCGGTTAAC | 349 | 1140 | 955 |
| ACAGACCAGGGGATTTCCTGTGGGTGGAGTCCTCAG | 859 | 676 | 771 |
| CCATTCTTCCGGTGGAGATGGCTGCGGCCGTGGCGG | 568 | 714 | 588 |
| CCCTGGGGCCCCACTTCCTTGCCCACAAGAAAGGAC | 395 | 1020 | 446 |
| CATTTACAGAAAAGGAAACCGCAAGTTTGAGCAAGT | 976 | 25200 | 2150 |
| ACGGTGTGTCTCATTTCCTGTGGGTAACAGGCACCA | 2120 | 935 | 3240 |
| CGAAAGTGACCGGAAGTAACCGCCGGGCCAAGATGG | 17800 | 795 | 18200 |
| GAGATACACAGCGACATCCGCCCGCAAGAGCATGGT | 823 | 733 | 1090 |
| CCTCCCACCTTGGCAGGAAGCGGTTTATCAGATTAA | 4250 | 810 | 7770 |
| CATGTGCTTCCGGCTTGATCTGTGGTTATTCTGGTT | 1370 | 1270 | 2980 |
| GAAGTCACATCCTGTCTGTTGCGGCAGGGCACAGAG | 1470 | 756 | 1520 |
